Measured values published in PubChem BioAssay (NCATS).
Records with an inconclusive call do not appear. A call without a number means that no potency is given here. Unmarked numbers belong to inactive results. Active and inactive are the calls of the source. Calls follow the shape of the dose curve; as a rule, active = well fitted inhibition curve with a large enough effect; inconclusive = small, poorly fitted or top-dose-only effect; inactive = no such curve, though single readings can be large or run the other way.

Assays:
[1] = test system: Zika virus NS2B-NS3 protease (unlinked complex); experiment: Primary screen GU Rhodamine qHTS for Zika virus inhibitors: Unlinked NS2B-NS3 protease assay (AID 1347159); also: nearly all actives have a fitted effect of over 60% in size
Method in brief: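 Noncovalent NS2B hydrophilic domain/NS3 protease complex (25 nM final) in 10 mM Tris-HCl pH 8.0, 0.01% Tween 20, preincubated 15 min with compounds (up to 114 microM), then 1.5 microM Rhodamine110 substrate. Fluorescence change over 15 min fitted to 4-parameter Hill.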

[2] = test system: Zika virus NS2B-NS3 protease (linked construct); experiment: Primary screen NINDS Rhodamine qHTS for Zika virus inhibitors (AID 1347160); also: nearly all actives have a fitted effect of over 55% in size
Method in brief: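 Purified NS2B-NS3 protease with the NS2B hydrophilic domain joined by a flexible linker (25 nM) in 10 mM Tris-HCl pH 8.0, 0.01% Tween 20, preincubated 15 min at RT with compound; Rhodamine110 peptide substrate 1.5 µM; fluorescence change over 15 min; 4-parameter Hill fit.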

CC[C@H]1OC(=O)[C@](C)(F)C(=O)[C@H](C)[C@@H](O[C@@H]2O[C@H](C)C[C@H](N(C)C)[C@H]2O)[C@](C)(OC)C[C@@H](C)C(=O)[C@@H](C)[C@H]2N(CCCCn3cc(-c4cccc(N)c4)nn3)C(=O)O[C@]12C
Potency [1]: inactive
Potency [2]: inactive

CC[C@H]1OC(=O)[C@H](C)[C@@H](O[C@H]2C[C@@](C)(OC)[C@@H](O)[C@H](C)O2)[C@H](C)[C@@H](O[C@@H]2O[C@H](C)C[C@H](N(C)C)[C@H]2O)[C@](C)(O)C[C@@H](C)C(=O)[C@H](C)[C@H]2OC(=O)O[C@@]21C
Potency [1]: inactive
Potency [2]: inactive

C=C1CCC[C@]2(C)CC[C@@H](C(=C)C(=O)O)[C@H](O)[C@@H]12
Potency [1]: inactive
Potency [2]: inactive

C[C@H](C/C=C/C(C)(C)O)[C@H]1CC[C@@]2(C)[C@@H]3[C@@H](O[C@@H]4O[C@H](CO)[C@@H](O)[C@H](O)[C@H]4O)C=C4C(CC[C@H](O)C4(C)C)[C@]3(C=O)CC[C@]12C (stereo partly drawn)
Potency [1]: inactive
Potency [2]: inactive

O=C1CCC(=O)N(O)CCCCCNC(=O)CCC(=O)N(O)CCOCCNC(=O)CCC(=O)N(O)CCCCCN1
Potency [1]: inactive
Potency [2]: inactive

COC(=O)N[C@@H](C)CNc1nccc(-c2cn(C(C)C)nc2-c2cc(Cl)cc(NS(C)(=O)=O)c2F)n1
Potency [1]: inactive
Potency [2]: inactive

CC1(C)CCC2(C(=O)OC3OCC(O)C(O)C3O)CCC3(C)C(=CCC4C5(C)CC(O)C(OC6OC(COC7OCC(O)C(O)C7O)C(O)C(O)C6O)C(C)(C)C5CCC43C)C2C1 (stereo not drawn)
Potency [1]: inactive
Potency [2]: inactive

Cc1nc(Nc2n[nH]c3c2CN(C(=O)NC(CN(C)C)c2ccccc2)C3(C)C)c2sccc2n1 (stereo not drawn)
Potency [1]: inactive
Potency [2]: inactive

CCOCCn1nc(CC)c2nc(N3CCC(C(=O)O)CC3)nc(Nc3cc(C)ccn3)c21
Potency [1]: inactive
Potency [2]: inactive

C[C@@H]1C(=O)O[C@H]2[C@H](O)C34[C@H]5C[C@@H](C(C)(C)C)C36[C@@H](OC(=O)[C@@H]6O)O[C@@]4(C(=O)O5)[C@@]12O (stereo partly drawn)
Potency [1]: inactive
Potency [2]: inactive

CC(C)C[C@H](CC(=O)NO)C(=O)N[C@@H](Cc1ccc2ccccc2c1)C(=O)N[C@@H](C)C(=O)NCCN
Potency [1]: inactive
Potency [2]: inactive

O=C(OC[C@H]1O[C@H](O[C@]2(CO)O[C@H](CO)[C@@H](O)[C@@H]2O)[C@H](O)[C@@H](O)[C@@H]1O)c1ccccc1
Potency [1]: inactive
Potency [2]: inactive

CC1CCCCN1S(=O)(=O)c1ccc(N2CCCC2=O)cc1 (stereo not drawn)
Potency [1]: inactive
Potency [2]: inactive

C[C@@H]1O[C@@H](O[C@H]2[C@@H]3C=CO[C@@H](O[C@@H]4O[C@H](CO)[C@@H](O)[C@H](O)[C@H]4O)[C@@H]3[C@@]3(CO)O[C@@H]23)[C@H](OC(=O)/C=C/c2ccc(O)c(O)c2)[C@H](O)[C@H]1O
Potency [1]: inactive
Potency [2]: inactive

CC1(C)CC2C=C(C(=O)O)C3COC(=O)C(O)(CO)C23C1 (stereo not drawn)
Potency [1]: inactive
Potency [2]: inactive

CC(=O)OC12COC1CC(O)C1(C)C(=O)C(O)C3=C(C)C(OC(=O)C(O)C(NC(=O)OC(C)(C)C)c4ccccc4)CC(O)(C(OC(=O)c4ccccc4)C21)C3(C)C (stereo not drawn)
Potency [1]: inactive
Potency [2]: inactive

C=C1C(O)CC2C(C(=O)O)=COC(O[C@@H]3O[C@H](COC(=O)/C=C/c4ccc(O)cc4)[C@@H](O)[C@H](O)[C@H]3O)C12 (stereo partly drawn)
Potency [1]: inactive
Potency [2]: inactive

CC(=O)O[C@@H](CO[C@@H]1O[C@H](CO)[C@H](O)[C@H](O)[C@H]1O)[C@]1(C)C=C2CC[C@@H]3C(C)(C)[C@@H](O)CC[C@@]3(C)[C@@H]2CC1
Potency [1]: inactive
Potency [2]: inactive

COC(=O)CC(O)C1OC(c2ccccc2)C(O)C1O (stereo not drawn)
Potency [1]: inactive
Potency [2]: inactive

O=C1CC2(CCCC2)[C@H](O)C(=O)N1CCCCN1CCN(c2ncccn2)CC1
Potency [1]: inactive
Potency [2]: inactive

CC1=C2C[C@H]3O[C@@]3(C)CCC3O[C@@]3(C)C[C@@]2(O)OC1=O (stereo partly drawn)
Potency [1]: inactive
Potency [2]: inactive

CC1=CC(=O)CC(C)(C)[C@@]1(O)CC[C@@H](C)O[C@@H]1O[C@H](CO)[C@@H](O)[C@H](O)[C@H]1O
Potency [1]: inactive
Potency [2]: inactive

C=C1C(=O)O[C@H](CCC)[C@H]1C(=O)O
Potency [1]: inactive
Potency [2]: inactive

CCCC(=O)O[C@@H]1[C@@H]2[C@@H](OC(C)=O)[C@]3(C)C(=O)[C@H]4[C@@H](OC(C)=O)C(C)(C)C[C@H]4[C@]3(C)C(=O)[C@@]2(OC(C)=O)C[C@@H]1C
Potency [1]: inactive
Potency [2]: inactive

NC1CCC(Nc2cc(-c3cccc(NCc4cccc(F)c4)n3)c(Cl)cn2)CC1 (stereo not drawn)
Potency [1]: inactive
Potency [2]: inactive

O=C(NCC(O)CO)c1ccncc1Nc1ccc(I)cc1F (stereo not drawn)
Potency [1]: inactive
Potency [2]: inactive

COc1ccc(-c2nc(-c3ccc(-c4cccc(Cl)c4)o3)[nH]c2-c2ccc(OC)cc2)cc1
Potency [1]: inactive
Potency [2]: inactive

CC(C)(F)C[C@@H](N[C@@H](c1ccc(-c2ccc(S(C)(=O)=O)cc2)cc1)C(F)(F)F)C(=O)NC1(C#N)CC1
Potency [1]: inactive
Potency [2]: inactive

COC(=O)C1=COC(OC2OC(CO)C(O)C(O)C2O)C2C1C=CC2(O)CO (stereo not drawn)
Potency [1]: inactive
Potency [2]: inactive

CC1=CC(=O)CC2C1(O)CCC(C)C21CC(c2ccoc2)OC1=O (stereo not drawn)
Potency [1]: inactive
Potency [2]: inactive

O=C(NCc1cccc(O)c1)c1cc2cc(F)ccc2[nH]1
Potency [1]: inactive
Potency [2]: inactive

CC(NC(=O)CCc1nc2ccccc2c(=O)[nH]1)c1ccccc1 (stereo not drawn)
Potency [1]: inactive
Potency [2]: inactive

C=C(C(=O)OC)C1C(O)CC2(C)C(O)CCC(=O)C2C1O (stereo not drawn)
Potency [1]: inactive
Potency [2]: inactive

COc1ccc(CNC(=O)c2sc3nc(C)cc(C)c3c2N)cc1
Potency [1]: inactive
Potency [2]: inactive

CC1OC(OC2C(C)OC(OC3C(OC(=O)C45CCC(C)(C)CC4C4=CCC6C7(C)CCC(OC8OC(C(=O)O)C(O)C(O)C8OC8OC(CO)C(O)C(OC9OC(C)C(O)C(O)C9O)C8O)C(C)(CO)C7CCC6(C)C4(C)CC5)OC(CO)C(O)C3O)C(O)C2O)C(O)C(O)C1O (stereo not drawn)
activity change, negative = inhibition [1]: 1.27% [at 19.1 µM]
outcome [2]: inactive [at 10.7 µM]

OC[C@H]1O[C@@H](OCCc2ccc(O)cc2)[C@H](O[C@@H]2OC[C@](O)(CO)[C@H]2O)[C@@H](O)[C@@H]1O
Potency [1]: inactive
Potency [2]: inactive

CC1(C)CC[C@]2(C(=O)O[C@@H]3O[C@H](CO[C@@H]4O[C@H](CO)[C@@H](O)[C@H](O)[C@H]4O[C@@H]4O[C@H](CO)[C@H](O)[C@H](O)[C@H]4O)[C@@H](O)[C@H](O[C@@H]4O[C@H](CO)[C@@H](O)[C@H](O)[C@H]4O)[C@H]3O)CC[C@]3(C)C(=CCC4[C@@]5(C)CC[C@H](O[C@@H]6OC[C@@H](O)[C@H](O)[C@H]6O)[C@@](C)(C(=O)O)C5CC[C@]43C)[C@@H]2C1 (stereo partly drawn)
activity change, negative = inhibition [1]: 20.2% [at 19.1 µM]
activity change, negative = inhibition [2]: -4.93% [at 10.7 µM]

CC(=O)O[C@@H]1[C@H](O)[C@@H](O[C@@H]2O[C@@H](C)[C@H](O[C@@H]3OC[C@@H](O)[C@H](O[C@@H]4OC[C@@H](O)[C@H](O)[C@H]4O)[C@H]3O)[C@@H](O[C@@H]3O[C@H](CO)[C@@H](O)[C@H](O)[C@H]3O)[C@H]2O)[C@H](OC(=O)[C@]23CCC(C)(C)C[C@H]2C2=CCC4[C@@]5(C)CC[C@H](O[C@@H]6O[C@H](C(=O)O)[C@@H](O)[C@H](O[C@@H]7OC[C@@H](O)[C@H](O)[C@H]7O)[C@H]6O[C@@H]6O[C@H](CO)[C@H](O)[C@H](O)[C@H]6O)[C@@](C)(C=O)C5CC[C@@]4(C)[C@]2(C)CC3)O[C@@H]1C (stereo partly drawn)
activity change, negative = inhibition [1]: -1.88% [at 19.1 µM]
activity change, negative = inhibition [2]: 7.65% [at 10.7 µM]

COc1ccc(C2(O)CCC(N3CC[C@@H](NC(=O)CNC(=O)c4cccc(C(F)(F)F)c4)C3)CC2)cn1 (stereo partly drawn)
Potency [1]: inactive
Potency [2]: inactive

C[C@H]1CC[C@@H]2N(C1)C[C@@H]1[C@H]([C@@H](O)[C@H](O)[C@]3(O)[C@H]1C[C@@]14OC5(O)[C@@H](C[C@@H](O)[C@@H]31)[C@]4(C)CC[C@@H]5O)[C@]2(C)O
Potency [1]: inactive
Potency [2]: inactive

CC(C)(C)OC(=O)N1CCC(OCc2nc(-c3ccncc3)no2)CC1
Potency [1]: inactive
Potency [2]: inactive

CC(=O)OC1C(OC(=O)c2ccccc2)C2C(C)(C)CC(=O)CC2(C)C23CCC(C)(C2)C(O)CC13 (stereo not drawn)
Potency [1]: inactive
Potency [2]: inactive

CNC(=O)c1ccccc1Nc1nc(Nc2ccc(N3CCNCC3)cc2)ncc1Cl
Potency [1]: inactive
Potency [2]: inactive

COc1cc(Br)c(S(=O)(=O)Nc2ccc(C(F)(F)F)c(O[C@@H]3CCN(C)C3)c2)cc1OC
Potency [1]: inactive
Potency [2]: inactive

CC(O)CCC1C(CO[C@@H]2O[C@H](CO)[C@@H](O)[C@H](O)[C@H]2O)CC(O)CC1(C)C (stereo partly drawn)
Potency [1]: inactive
Potency [2]: inactive

Nc1ccc(-c2cccc3c(=O)cc(N4CCOCC4)oc23)cc1
Potency [1]: inactive
Potency [2]: inactive

CC1(C)CC2C(O)c3cocc3CC(C)(O)C2C1 (stereo not drawn)
Potency [1]: inactive
Potency [2]: inactive

c1ccc(-c2ncc(CN3CCN(c4ncccn4)CC3)[nH]2)cc1
Potency [1]: inactive
Potency [2]: inactive

COc1cc(N2CCOCC2)ccc1Nc1ncc(Cl)c(Nc2ccccc2NS(C)(=O)=O)n1
Potency [1]: inactive
Potency [2]: inactive

CCN(Cc1cccnc1)C(=O)CN(c1ccc(OC)nc1)S(=O)(=O)c1ccccc1C
Potency [1]: inactive
Potency [2]: inactive

CN(C)c1nc(NC2CCC(NCCc3ccc(Br)cc3OC(F)(F)F)CC2)nc2ccccc12 (stereo not drawn)
Potency [1]: inactive
Potency [2]: inactive

CC12CCC(OC3OC(CO)C(O)C(OC4OC(CO)C(O)C(O)C4O)C3O)CC1CCC1C2CCC2(C)/C(=C3/COC(=O)C3)CCC12O (stereo not drawn)
Potency [1]: inactive
Potency [2]: inactive

CN[C@@H]1[C@H](O[C@H]2[C@H](O[C@@H]3[C@@H](O)[C@H](O)[C@@H](N=C(N)N)[C@H](O)[C@H]3N=C(N)N)O[C@@H](C)[C@]2(O)C=O)O[C@@H](CO)[C@H](O)[C@H]1O
Potency [1]: inactive
Potency [2]: inactive

CC1COC(Nc2ccc3ncnc(Nc4ccc(OCc5nccs5)c(Cl)c4)c3c2)=N1 (stereo not drawn)
Potency [1]: inactive
Potency [2]: inactive
